From PubChem BioAssay AID485297 (National Center for Advancing Translational Sciences (NCATS), 2010) come the findings set out here.

SMILES strings stand for the structures. In all, about 320,000 compounds went through this assay and about 9,100 (2.8%) were called active. Inconclusive results (about 3%) are left out. Shown is part of a subset that was picked to be rich in actives. A call without a number means that no potency is given here. A number with no mark means an inactive call. Calls come from the whole dose curve; as a rule, active = well fitted activation curve with a large enough effect; inconclusive = small, poorly fitted or top-dose-only effect; inactive = no such curve, though single readings can be large or run the other way.
Potency is the fitted concentration of half-maximal effect.

The experiment can be described thus: qHTS Assay for Rab9 Promoter Activators. Note: nearly all actives have a fitted effect of over 60% in size. The note with it: Huh7 Rab9 promoter-luciferase reporter, luminescence, 24 h; series mostly up to 9.22 µM. A digest of the protocol:
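Stable Rab9-luc Huh7, 1500 cells/well, 2 h settle; cmpd in DMSO, 24 h, 37 °C/5% CO2; luciferase reagent 10 min RT; luminescence.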
Background: In qHTS, concentration-response curves come from the screen itself.
`COc1ccc(Cl)cc1NC(=O)COc1ccc2c(c1)OCO2`: the Potency result was “inactive”.

For the compound `CC(C)(CNC(=O)Cc1ccc(Cl)cc1Cl)N1CCOCC1`, the Potency entry is “inactive”.

Take `CCOc1ccc(S(=O)(=O)NCCC(=O)NCC2CCCO2)cc1` (configuration not stated): the Potency entry is “inactive”.

Consider `CC(C)c1ccc(Nc2ncccc2C#N)cc1`, for which the Potency was 3.55 µM (active).

On to `COc1cc(C(=O)NNC(=O)CN2C(=O)NC3(CCCC3)C2=O)cc(OC)c1OC`, for which the Potency result is “inactive”.

For `O=C(Nc1ccn(Cc2ccccc2)n1)c1cccc(F)c1`, the Potency was 1.41 µM (active).

Turning to `O=C(CN1C(=O)NC2(CCCCC2)C1=O)N1CCN(C(=O)c2cccs2)CC1`, the Potency entry was “inactive”.

Take `Fc1ccc(COc2cccc(-c3n[nH]c(=S)o3)c2)cc1`: the Potency result is “inactive”.

For `Cc1ccn(CCC(=O)N2c3ccccc3CC2C)n1` (configuration not stated), the Potency entry is “inactive”.

For the compound `Cc1c(C(=O)Nc2ccccn2)oc2ccc(Br)cc12`, the Potency was 3.55 µM (active).

Take `O=C(Nc1ccc(Br)cn1)c1ccc([N+](=O)[O-])cc1Cl`: the Potency is 2.51 µM (active).

As to `COc1ccc(S(=O)(=O)N2CCOCC2)cc1NC(=O)CC1CC2CCC1C2` (configuration not stated), the Potency entry was “inactive”.

For `CC(=O)Nc1cccc(-c2nc3ccccc3s2)c1C`, the Potency entry is “inactive”.

`N#Cc1ccc(CSc2nnc3ccccn23)cc1`: the Potency result was “inactive”.

As to `Cc1cccc(C)c1NC(=O)COC(=O)c1c(C)nn(-c2ccccc2)c1C`, the Potency entry is “inactive”.

`CCOc1ccccc1NC(=O)NC1CCCCCCC1`: the Potency result was “inactive”.

Consider `Cc1cc2c(=O)n(C)c(SCC(=O)c3cc4ccccc4o3)nc2s1`, for which the Potency result was “inactive”.

For `O=C(N/N=C/c1ccc2c(c1)OCO2)C(=O)N1CCCC1`, the Potency is 2.82 µM (active).

As to `Cc1cccc(NC(=O)c2ccccc2NC(=O)C(C)(C)C)n1`, the Potency result is “inactive”.

For `COc1ccc(C(=O)NCCNc2ccc([N+](=O)[O-])cn2)cc1`, the Potency result is “inactive”.

For `CCN(CC)CCN1C(=O)C(=O)/C(=C(/O)c2ccccc2)C1c1ccccc1F` (configuration not stated), the Potency result is “inactive”.

`COCCn1cnnc1SCC(=O)Nc1cccc(S(=O)(=O)N2CCCCC2)c1`: the Potency entry was “inactive”.

For the compound `CC(=O)c1ccc(NC(=O)c2ccc3c(Cl)c4c(nc3c2)CCCC4)cc1`, the Potency entry is “inactive”.

Turning to `Cc1[nH]n(C(N)=S)c(=O)c1N=Nc1ccc(Cl)cc1Cl`, the Potency was 3.98 µM (active).

For `Clc1ccc(-n2nnnc2-c2cnc(-c3ccccn3)nc2-c2cccs2)cc1`, the Potency entry is “inactive”.

In the case of `O=[N+]([O-])c1ccc2c(c1)Nc1nc3ccccc3nc1N2`, the Potency entry is “inactive”.

In the case of `COc1cccc(C(=O)Nc2cccnc2)c1OC`, the Potency result is “inactive”.

Take `O=C(CCc1nc(-c2ccccc2)no1)Nc1cccc(C(=O)NC2CC2)c1`: the Potency entry is “inactive”.

As to `COc1ccc(-c2nc(SCC(=O)N3CCCC3)n[nH]2)cc1`, the Potency result is “inactive”.

Turning to `O=Cc1ccc(Oc2cccc(C(F)(F)F)c2)nc1`, the Potency entry was “inactive”.

On to `Cc1cc(NC(=O)COc2ccccc2C#N)no1`, for which the Potency was 3.55 µM (active).

For `O=C(c1cnn2ccccc12)N1CCc2ccccc21`, the Potency was 1.78 µM (active).

With `O=C(CSc1nnc(COc2ccc(Cl)cc2)n1Cc1ccco1)N1CCNC1=O`, the Potency result is “inactive”.

As to `Cc1cc(NC(=O)CCC(=O)N(CC(=O)NCC2CCCO2)c2ccccc2)no1` (configuration not stated), the Potency entry was “inactive”.

Take `Cc1ccccc1-c1cc(C(=O)NCc2cccs2)n(CC2CC(c3cccnc3)=NO2)n1` (configuration not stated): the Potency result was “inactive”.

Turning to `COc1ccc(-n2nnnc2-c2nc3ccccc3s2)cc1`, the Potency is 2.82 µM (active).

In the case of `CC(C)CNC(=O)c1cc(-c2ccc(Br)cc2)on1`, the Potency was 3.55 µM (active).

On to `CC1CC(C)CN(C(=O)COC(=O)c2ccc3ncsc3c2)C1` (configuration not stated), for which the Potency entry was “inactive”.

As for `CCN(C(=O)CSc1ncnc2c1cnn2-c1ccccc1)C1CCS(=O)(=O)C1` (configuration not stated), the Potency result is “inactive”.

On to `CCN(CC)CCN1C(=O)C(=O)/C(=C(/O)c2ccc(OC)c(OC)c2)C1c1ccccn1` (configuration not stated), for which the Potency entry was “inactive”.

Take `CC(C)CN(C(=O)c1cccc(S(=O)(=O)N2CCCCC2)c1)C1CCS(=O)(=O)C1` (configuration not stated): the Potency result was “inactive”.

On to `CC(C)CNC(=S)Nc1ccc(F)cc1`, for which the Potency entry was “inactive”.

As to `O=C(c1ccccc1)N1CCN(C(=O)N2CCCCC2)CC1`, the Potency entry is “inactive”.

As for `COc1cc(OC)cc(C(=O)NCC(=O)N2CCCCCCC2)c1`, the Potency entry is “inactive”.

For the compound `CC(C)(C)OC(=O)NCCCCCNC(=O)c1[nH]cnc1C(=O)Nc1nccs1`, the Potency result was “inactive”.

Turning to `CCCCn1c(N)c(N(CCC(C)C)C(=O)COC(=O)c2ccc(CC)cc2)c(=O)[nH]c1=O`, the Potency entry is “inactive”.

Consider `COc1cc(/C=N\Nc2ccc([N+](=O)[O-])cn2)ccc1OCC(=O)O`, for which the Potency result was “inactive”.

Take `N#Cc1ccc(C(=O)OCC(=O)NC(=O)NC2CCCCC2)cc1`: the Potency entry is “inactive”.

Turning to `Cc1cc(NC(=O)CSc2nc(C(C)C)nc3sc4c(c23)CCC(C)C4)no1` (configuration not stated), the Potency result is “inactive”.

Turning to `O=C(Nc1ccc(Cl)cn1)c1ccc2c(c1)OCCO2`, the Potency is 0.562 µM (active).

Regarding `COc1cccc(-c2nc(CS(=O)CC(=O)NCc3ccc(F)cc3)c(C)o2)c1` (configuration not stated), the Potency entry was “inactive”.

Regarding `COc1ccc(C(=O)OC(C)C(=O)NC2CCCC2)cc1S(=O)(=O)N1CCOCC1` (configuration not stated), the Potency entry is “inactive”.

On to `Cc1cc2nc(C)n(CCCNC(=O)Nc3ccccc3)c2cc1C`, for which the Potency result is “inactive”.

Regarding `Cn1c(CC(=O)Nc2ccccc2)nnc1SCC(=O)c1ccccc1`, the Potency result is “inactive”.

As to `CSc1nnc2ccc(-c3ccc(C)cc3)nn12`, the Potency entry is “inactive”.

As to `O=C(Nc1cccc(C(=O)NC2CC2)c1)c1ccc(F)c(S(=O)(=O)N2CCOCC2)c1`, the Potency entry is “inactive”.

On to `O=C(CSc1nc2ccccc2[nH]1)Nc1nc(-c2ccccc2)c(-c2ccccc2)o1`, for which the Potency entry was “inactive”.

`O=C(NCC#CCSc1nnc(-c2cccc3ccccc23)o1)c1cccs1`: the Potency entry is “inactive”.

Take `COc1ccc(CNC(=O)c2cc(=O)c3c(C)cc(C)cc3o2)cc1`: the Potency entry was “inactive”.

For the compound `CCOc1ccc(N2C(=O)CSC2=NC#N)cc1`, the Potency result was “inactive”.

Turning to `CCCCc1ccc(NC(=O)CN2C(=O)NC(Cc3ccccc3)C2=O)cc1` (configuration not stated), the Potency entry was “inactive”.

As for `O=C(c1ccc(Cl)c(S(=O)(=O)N2CCCCCC2)c1)N1CCN(c2ccc(O)cc2)CC1`, the Potency result was “inactive”.

Turning to `COc1cc(OC)cc(C(=O)NCC(=O)OCc2csc(-c3ccccc3)n2)c1`, the Potency entry was “inactive”.

On to `C=CCNC(=O)c1ccc2c3n(nc2c1)-c1ccc(C)cc1CO3`, for which the Potency is 0.891 µM (active).

For `CSc1ccccc1N1CCN(CCCCCC(=O)NC2CCCc3ccccc32)CC1` (configuration not stated), the Potency entry was “inactive”.

For the compound `CC(=NCC1CCCO1)c1c(O)[nH]c(=O)[nH]c1=O` (configuration not stated), the Potency entry is “inactive”.

With `CCOC(=O)/C(C#N)=C/c1ccc(N2CCN(Cc3ccccc3)CC2)cc1`, the Potency entry was “inactive”.

In the case of `O=C(NC1CCCC1)c1cc(-c2ccccc2)on1`, the Potency was 2 µM (active).

For `Cc1nn(-c2ccc([N+](=O)[O-])cc2)c(N)c1-c1ccccc1`, the Potency is 1.26 µM (active).

On to `CSCCC(NC(=O)c1ccccc1)C(=O)N1CCN(Cc2ccc(Cl)cc2)CC1` (configuration not stated), for which the Potency result is “inactive”.

`CS(=O)(=O)c1ccc2nc(NC(=O)C3CCCCC3)sc2c1`: the Potency entry was “inactive”.

For the compound `FC(F)(F)c1cnc(Oc2ccccc2-c2nnc(-c3ccc(Cl)cc3)o2)c(Cl)c1`, the Potency result was “inactive”.

`CN(CC(=O)NCc1ccc2c(c1)OCO2)CC(=O)Nc1ccc(F)c(F)c1F`: the Potency entry is “inactive”.

On to `N#Cc1ccc(C2N=C(c3ccccc3)NO2)cc1` (configuration not stated), for which the Potency is 1.78 µM (active).

On to `O=C(NCCCc1ccccc1)c1cc(COc2c(F)cccc2F)on1`, for which the Potency entry is “inactive”.

Turning to `COc1ccc(OCc2cccc(C(=O)N3CCCC3)c2)cc1`, the Potency was 0.398 µM (active).

For the compound `CCCN(CCC)CC(O)COc1ccccc1C(=O)Nc1ccccc1` (configuration not stated), the Potency entry is “inactive”.

As to `c1ccc(-c2noc(-c3cccs3)n2)nc1`, the Potency was 0.355 µM (active).

For `CC(=O)Nc1ccc(SC[C@H](Cc2ccccc2)N2CC[C@@H](C)CCC2=O)cc1`, the Potency result was “inactive”.

As to `O=C(/C=C/c1ccc2c(c1)OCO2)NCc1cn2cc(Cl)ccc2n1`, the Potency result was “inactive”.

Turning to `CCc1nc(SCC(=O)NNC(=O)c2ccc(C)cc2)c2ccccc2n1`, the Potency result was “inactive”.

Regarding `CC(C)Cc1nnc(NC(=O)CCNC(=O)c2ccccc2Cl)s1`, the Potency entry is “inactive”.

Turning to `O=S(=O)(c1ccc(Cl)cc1)c1nc(-c2ccccc2F)oc1NCCN1CCOCC1`, the Potency result is “inactive”.

On to `COc1ccc(/C=C2\SC(=O)N(CCC(=O)NCCCn3ccnc3)C2=O)cc1`, for which the Potency entry was “inactive”.

Turning to `COc1ccc(CCNC(=O)CSc2nnc(CNC(=O)c3cccs3)o2)cc1OC`, the Potency entry is “inactive”.

Take `CC(C)Cc1cc(C(=O)NCCc2ccccc2)no1`: the Potency is 3.16 µM (active).

As for `CN(CC(=O)Nc1c(Cl)cccc1Cl)C(=O)CC1OC(=O)c2ccccc21` (configuration not stated), the Potency result is “inactive”.

For the compound `Cc1nc(NC(=O)c2ccc3c(c2)OCCO3)ccc1Br`, the Potency was 0.562 µM (active).

On to `Cc1csc(SCC(=O)N(c2ccccc2)C(C)C)n1`, for which the Potency result was “inactive”.

Take `COc1ccccc1-n1nnnc1SCC(=O)NC(=O)Cc1ccccc1`: the Potency result is “inactive”.

For `COc1cc2c(cc1OC)C(=O)NCC(C)(C)O2`, the Potency entry was “inactive”.

For `CCOC(=O)CSc1nccc(N(C)C)c1C#N`, the Potency result is “inactive”.

`Cc1cccc2cc3c(N)c(C(=O)N4CCCc5ccccc54)sc3nc12`: the Potency entry is “inactive”.

On to `Oc1ccccc1-c1cc(-c2ccc(Cl)cc2)n[nH]1`, for which the Potency is 2.51 µM (active).

As to `CCN(CC)c1ccc(/C=N/NC(=O)CNC(=O)c2cccs2)cc1`, the Potency entry was “inactive”.

Regarding `O=C(O)c1ccccc1C(=O)Nc1nc(-c2ccccc2)cs1`, the Potency result is “inactive”.

In the case of `O=C(NNC(=O)c1ccco1)Nc1ccccc1`, the Potency entry is “inactive”.

Take `COC(=O)c1ccc(COC(=O)CNC(=O)c2cccc(OC)c2)o1`: the Potency entry is “inactive”.

With `Cc1[nH]c2ccccc2c1C(=O)C(C)Sc1nnc(C2CC2)o1` (configuration not stated), the Potency result was “inactive”.

Regarding `COc1ccccc1/C=C1\SC(=O)N(CCC(=O)N(C)C2CCS(=O)(=O)C2)C1=O` (configuration not stated), the Potency result is “inactive”.

In the case of `O=C(CCNC(=O)c1ccc(Cl)cc1)NC1CCCc2ccccc21` (configuration not stated), the Potency result is “inactive”.

With `Cc1ccc(S(=O)(=O)CC(=O)Nc2nnc(C)s2)cc1`, the Potency entry was “inactive”.

For the compound `O=C1OC2(CCCCC2)CC2=C1C1O[C@](c3ccsc3)(Cc3ccccc31)O2`, the activation, negative = inhibition is 1.46% [at 1.84 µM].

For `Cc1ccc(C)c(NC(=O)c2ccc3nccnc3c2)c1`, the Potency entry was “inactive”.

Take `COc1cc(C(=O)Nc2ncccc2C)ccc1OCC(=O)N1CCOCC1`: the Potency result is “inactive”.

Take `CC(=O)c1ccc(NC(=O)CSC(=S)N2CCCC2)cc1`: the Potency result is “inactive”.

In the case of `COC(=O)Cc1ccc(OC(=O)C2CCN(S(=O)(=O)c3ccc(OC)c(OC)c3)CC2)cc1`, the Potency result was “inactive”.

Turning to `Clc1ccc(-c2nnc(SCc3nc4ccccc4s3)o2)cc1`, the Potency entry was “inactive”.

Regarding `O=C(NCc1cccnc1)c1nc(-c2cccs2)no1`, the Potency result was “inactive”.

`C/C=C(/C)C(=O)O[C@@H]1c2cc3c(c4c2[C@@]2(CO4)C(=O)C(OC)=C(OC)C=C2C[C@@H](C)[C@H]1C)OCO3`: the Potency entry is “inactive”.

Turning to `COc1ccc(-c2nnc(SC(C)C(=O)NC3CC3)o2)cc1` (configuration not stated), the Potency entry is “inactive”.

In the case of `COc1ccc(NC(=O)c2ccc(OC)cc2)cc1`, the Potency is 1.41 µM (active).
